Laboratory results reported in the supplement of paper PMC11001985.
Unmarked numbers belong to inactive results.

Molecular target: ACLY (lysine site: K991) (UniProt P53396)
Test: lysine labeling ratio R10:1 (500 µM / 50 µM probe), SILAC-ABPP in living cells; higher = lower intrinsic lysine reactivity toward the probe, active = 2 or less
Conditions: HeLa; probe concentrations 500 vs 50 µM
Protocol: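 Living HeLa cells (SILAC light/heavy) in PBS at room temperature were labeled with 50 µM versus 500 µM of the lysine-reactive, reductant-cleavable probe OPA-S-S-alkyne (SILAC labeling time not stated). Probe-modified peptides were CuAAC-biotinylated, captured on neutravidin and eluted with DTT/IAA, then quantified by LC-MS/MS. R = median peptide ratio per lysine (500/50 µM), combined over 3 forward and 3 reverse SILAC replicates. Ratios are capped at 20; R < 2 = hyper-reactive.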

Chain of ACLY (lysine site: K991) (P53396 whole entry): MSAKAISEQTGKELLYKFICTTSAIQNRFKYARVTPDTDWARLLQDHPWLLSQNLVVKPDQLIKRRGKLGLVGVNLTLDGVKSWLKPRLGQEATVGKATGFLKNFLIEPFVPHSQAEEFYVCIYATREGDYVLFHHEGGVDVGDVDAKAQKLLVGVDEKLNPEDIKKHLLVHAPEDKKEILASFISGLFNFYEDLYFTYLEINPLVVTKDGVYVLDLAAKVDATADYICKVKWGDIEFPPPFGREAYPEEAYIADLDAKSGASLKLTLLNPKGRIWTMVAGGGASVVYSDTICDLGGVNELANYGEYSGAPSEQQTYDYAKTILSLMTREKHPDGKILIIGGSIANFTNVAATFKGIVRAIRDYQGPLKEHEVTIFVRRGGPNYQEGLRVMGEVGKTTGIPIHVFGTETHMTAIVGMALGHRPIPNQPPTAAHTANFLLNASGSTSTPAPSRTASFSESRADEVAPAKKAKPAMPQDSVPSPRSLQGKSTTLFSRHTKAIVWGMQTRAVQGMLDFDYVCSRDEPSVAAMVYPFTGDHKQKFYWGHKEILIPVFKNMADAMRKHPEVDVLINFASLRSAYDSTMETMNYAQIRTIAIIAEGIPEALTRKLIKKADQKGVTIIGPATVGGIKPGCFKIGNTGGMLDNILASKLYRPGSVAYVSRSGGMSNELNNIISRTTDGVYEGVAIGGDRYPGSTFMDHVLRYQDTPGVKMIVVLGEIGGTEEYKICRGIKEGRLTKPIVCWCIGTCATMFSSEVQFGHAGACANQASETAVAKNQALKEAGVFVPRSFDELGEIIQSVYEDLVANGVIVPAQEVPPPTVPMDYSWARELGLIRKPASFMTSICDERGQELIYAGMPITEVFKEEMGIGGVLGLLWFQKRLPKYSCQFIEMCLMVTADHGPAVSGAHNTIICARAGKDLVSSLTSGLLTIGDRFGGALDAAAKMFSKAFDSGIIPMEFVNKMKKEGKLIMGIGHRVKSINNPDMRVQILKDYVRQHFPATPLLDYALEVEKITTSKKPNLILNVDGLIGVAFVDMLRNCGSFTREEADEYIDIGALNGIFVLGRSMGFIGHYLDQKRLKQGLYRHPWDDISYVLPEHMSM

Question: With C#CCNC(=O)CCSSCCC(=O)NCCc1ccc(C=O)c(C=O)c1 as the compound, how does the “lysine labeling ratio R10:1” value read?
Answer: The value was 2.27.
